Source: PubChem
Sfp PPTase inh – qHTS Assay for Inhibitors of Bacillus subtilis Sfp phosphopantetheinyl transferase (PPTase) | 4'-phosphopantetheinyl transferase ffp (Bacillus subtilis), Q9F4F7 | Potency, µM, for the others: largest response in the series, negative = inhibition, most hits filed as inhibitors | AID 1490, 2009 | Biochemical Sfp PPTase activity, qHTS | 310,000 compounds, 3.5% hits;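 further: the enzyme is Sfp with the accession as filed and its product quenches rhodamine fluorescence; potency means the concentration at half of the fitted maximal effect; 0% = enzyme reaction without inhibitor and -100% = no enzyme wells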
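With Hepes-Na pH 7.6 buffer containing 10 mM MgCl2, Sfp (15 nM) modified BHQ-2-YbbR (12.5 uM) using rhodamine-CoA (5 uM). Two reads 30 minutes apart at 525/598 nm yielded each well's rate.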
KDM4E inh – qHTS Assay for Inhibitors of Human Jumonji Domain Containing 2E (JMJD2E); Lysine-specific demethylase 4E (Homo sapiens), B2RXH2; JMJD2E catalytic domain, FDH-coupled NADH fluorescence (FDH is formaldehyde dehydrogenase); Potency, µM (series often up to 57.1 µM), inactives show top-dose activity change, negative = inhibition, most hits filed as inhibitors; 230,000 compounds, 1.6% hits; AID 2147, 2009; active means well fitted inhibition curve with a large enough effect, not every such curve was filed as active; inconclusive means small, poorly fitted or top-dose-only effect, or another doubt; inactive means no such curve, though single readings can be large or run the other way;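 further: potency means the concentration at half of the fitted maximal effect; 0% = wells with enzyme and -100% = buffer wells without enzyme; nearly all actives have a fitted effect of over 50% in size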
G9a block – qHTS Assay for Inhibitors of Histone Lysine Methyltransferase G9a | 350,000 compounds, 8.8% hits | Potency, µM (series often up to 102 µM), for inactives: at the top dose activity, negative = inhibition, actives largely listed as inhibitors | G9a H3K9 monomethylation, AlphaScreen, 2 h; further: potency means the concentration at half of the fitted maximal effect; on the % scale 0 is the no-effect control and ±100 the full control effect; nearly all actives have a fitted effect of over 75% in size
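Using a bead-based AlphaScreen, monomethylated H3K9 product from 2 h room-temperature reactions (G9a 20 nM, peptide 500 nM, SAM 20 uM) was detected with 0.5 ug/mL rabbit anti-H3K9me1 antibody.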
miR-21 reporter – qHTS Assay for Modulators of miRNAs and/orActivators of miR-21. HeLa miR-21 FLuc reporter, luciferase, 48 h. Potency, µM (series often up to 38.3 µM), inactives show at the top dose activity change, positive = activation, usual class: activators. 340,000 tested, under 10 active;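 further: % of control where 0% means no effect; miR-21 action dims this reporter so a rising signal means less miR-21 action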
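HeLa cells endogenously expressing miR-21, stably carrying CMV-driven firefly luciferase with a downstream miR-21 binding site, 2000 cells/well. Titrations up to approximately 40 uM, 48 hours; luciferase luminescence read.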
Lamin A splicing – qHTS Assay for Modulators of Lamin A Splicing. HeLa LMNA splicing GFP/RFP minigene ratio, 48 h. Potency, µM (top dose mostly 46.1 µM), without a hit: top-dose ratio change, negative = inhibition, actives largely listed as inhibitors. 200,000 compounds, 0.01% hits. AID 1487, 2009; active means well fitted inhibition curve with a large enough effect in the signal ratio, with a control signal flat, not every such curve was filed as active; inconclusive means small, poorly fitted or top-dose-only effect, or effect the other way, or a change in a side signal; the % refers to the signal ratio; further: potency means the concentration at half of the fitted maximal effect; on the % scale 0 is the no-effect control and ±100 the full control effect
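S3 HeLa cells stably expressing lamin A-EGFP splicing minigene plus DsRed2, 600 cells/well, 48 h compound exposure at 37C. Laser-scanning cytometry; analysed as GFP (500-530 nm)/RFP (575-640 nm) total intensity ratio; 0.5% DMSO vehicle.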
ALDH1A1 inh – qHTS Assay for Inhibitors of Aldehyde Dehydrogenase 1 (ALDH1A1); Aldehyde dehydrogenase 1A1 (Homo sapiens), P00352; Potency, µM (top dose mostly 75.3 µM), without a hit: at the top dose activity, negative = inhibition, actives largely listed as inhibitors; Purified ALDH1A1, NADH fluorescence, propionaldehyde substrate; AID 1030, 2008; 220,000 compounds, 7.3% hits; active means well fitted inhibition curve with a large enough effect, not every such curve was filed as active; inconclusive means small, poorly fitted or top-dose-only effect, or another doubt; inactive means no such curve, though single readings can be large or run the other way;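 further: potency means the concentration at half of the fitted maximal effect; plate controls were no enzyme wells and a reference inhibitor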
Target sequence (P00352 whole entry, looked up): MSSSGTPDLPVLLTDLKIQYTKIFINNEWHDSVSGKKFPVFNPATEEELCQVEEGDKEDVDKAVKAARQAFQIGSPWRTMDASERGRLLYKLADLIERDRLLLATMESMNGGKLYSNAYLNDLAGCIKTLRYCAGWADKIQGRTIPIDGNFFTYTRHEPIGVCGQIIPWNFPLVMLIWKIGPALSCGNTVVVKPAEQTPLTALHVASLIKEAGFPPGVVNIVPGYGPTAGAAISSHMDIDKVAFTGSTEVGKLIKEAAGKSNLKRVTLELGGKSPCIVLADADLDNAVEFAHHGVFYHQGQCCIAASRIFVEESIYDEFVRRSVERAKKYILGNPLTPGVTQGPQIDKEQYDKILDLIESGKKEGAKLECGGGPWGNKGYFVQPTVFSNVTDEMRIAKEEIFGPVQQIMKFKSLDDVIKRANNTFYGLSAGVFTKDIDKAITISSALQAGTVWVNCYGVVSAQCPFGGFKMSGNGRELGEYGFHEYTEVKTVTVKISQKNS
An asterisk follows results filed as active; u = inconclusive; x = not tested or not shown; [ ] = remark or other dose. Rows were chosen to be rich in hits. Some 13% of all compounds tested hit in one or more screens of this group. Unless noted, the call rests on the fitted dose curve; in most records, active means well fitted curve in the direction sought with a large enough effect; inconclusive means small, poorly fitted or top-dose-only effect, or another doubt; inactive means no such curve, though single readings can be large; an effect the other way counts as inactive or inconclusive.

SMILES	Sfp PPTase inh	KDM4E inh	G9a block	miR-21 reporter	Lamin A splicing	ALDH1A1 inh
O=C1COc2ccc(-c3csc(NCCc4ccccc4)n3)cc2N1	-14%	-26%	40µM*	-1%	-19%[46 µM]	u
CCOc1ccc(CC(=O)NNC(=S)Nc2ccccc2)cc1Br	10%	8%	25µM*	-7%	-11%	32µM*
C/C(=C\c1ccccc1)CN1CCN(C(C)C)C(CCO)C1 (stereo not drawn)	19%	x	4%	-1%	x	x
Cc1cccc(OCC(=O)Nc2ccc(S(=O)(=O)Nc3ccccn3)cc2)c1	-1%	u	-26%	-1%	x	11%
COc1ccc(C(=O)N2CCC3(CC2)CCN(C(c2ccccc2)c2ccccc2)CC3)cc1	u	x	-4%[12.7 µM]	x	x	-4%
O=C1CCC(=O)N1c1nc2n(n1)C(c1ccccc1)C=C(c1ccc(Br)cc1)N2 (stereo not drawn)	u	u	25µM*	0%	0%	u
CCOC(=O)c1sc(NC(=O)CSc2nnc(-c3ccco3)n2CC)c(C(=O)OCC)c1C	25µM*	-1%	18µM*	-9%	7%	u
Cc1ccc(-c2nc(NCc3ccco3)c3ccccc3n2)cc1	0%	-5%	u	-36%	u	-13%
N#Cc1cccc(NC(=O)C2CCN(c3nc(-c4ccc(Cl)cc4)no3)CC2)c1	x	x	6%[59 µM]	25%	19%[46 µM]	x
CCOC(=O)c1sc2nc(C)nc(SC(C)C(=O)NC3CC3)c2c1C (stereo not drawn)	x	x	18%[2.33 µM]	x	x	x
Cc1ccc(-n2c(-c3ccccc3)c[n+]3c2CCc2ccccc2-3)c(C)c1	22%	-25%	-23%	u	u	10%
CC(O)CSc1nc2c(c(=O)[nH]c(=O)n2C)n1Cc1ccccc1 (stereo not drawn)	16%	x	10%	-25%	x	x
COC(=O)/C=C1/S/C(=N/NC(=O)c2ccc(OC)cc2)NC1=O	2%	x	39%	-1%	x	x
CCOC(=O)c1c(C)[nH]c(C(=O)OCC(=O)c2ccc3c(c2)NC(=O)CO3)c1C	x	x	11%[0.501 µM]	x	x	x
COc1cc(CNn2cn[nH]c2=S)cc(Cl)c1OCc1ccccc1	8%	1%	10µM*	-1%	14%	u
N#CNc1nc(O)cc(=O)[nH]1	u	-5%	50µM*	0%	9%[46 µM]	-7%
Cc1nnc(NC2=NCCC2)s1	-17%	-2%	28µM*	-8%	3%	2%
CCc1cc(=O)oc2cc3occ(-c4ccc(OC)c(F)c4)c3cc12	20µM*	u	-1%[59 µM]	30%	u	-9%
COc1cc2c(cc1OC)C(C)N(C(=O)c1cc3n(n1)C(C(F)(F)F)CC(c1ccco1)N3)CC2 (stereo not drawn)	40µM*	12%	18µM*	-11%	-13%	-5%
CSc1ncc(S(=O)(=O)c2ccccc2)c(=O)[nH]1	15%	-4%	2%	0%	16%[9.22 µM]	9%
COC(=O)Cn1c2ccc(F)cc2c2nc(C)sc21	-24%	4%	45µM*	-6%	u	u
O=C(c1ccccc1)N1CCN(Cc2cccc(Oc3ccccc3)c2)CC1	-14%	u	16µM*	16%	u	u
COc1cccc(CN(Cc2cccnc2)S(=O)(=O)c2ccc(-n3cnnn3)c(C)c2)c1	-12%	-2%	u	18%	u	25µM*
